Test results taken from ChEMBL document CHEMBL1157539, “Thousands of chemical starting points for antimalarial lead identification” (Nature, 2010).

system: HepG2; assay: GSK_TCMDC: Percent inhibition of human HepG2 cell line. Test compounds present at 10uM.; assay type: functional

Row | Compound | Inhibition [%]
1 | Cc1csc(NC(=O)c2cn(-c3ccccc3)nc2-c2cccs2)n1 | 0
2 | Cl.Nc1nc(N)c2c(ccc3c2ccn3CCCC2CCCNC2)n1 (stereo not drawn) | 67
3 | Cc1noc(C)c1-c1cccc(CNCc2cccc(-c3ccc(-c4nc5cc(C(F)(F)F)ccc5[nH]4)s3)c2)c1.O=C(O)C(F)(F)F | 23
4 | CCOC(=O)c1ccc(NC(=O)NNC(=O)c2ccc(CCN3CCC(c4nc(COCC(F)(F)F)c(-c5ccc(F)cc5)o4)CC3)cc2)cc1 | 10
5 | NCCCNc1nc(Nc2ccc(C(F)(F)F)cc2F)c2c(=O)[nH]ccc2n1.O=C(O)C(F)(F)F | 23
6 | COc1cccc(C(=O)NC(C=Cc2ccccc2)c2cc(Cl)c3cccnc3c2O)c1 (stereo not drawn) | 27
7 | COc1ccc2nccc([C@@H](O)CN3CCC(NCc4cc5cc(C)ccc5s4)CC3)c2c1.O=C(O)C(=O)O | 13
8 | CN1CCC(C(=O)N(Cc2ccc(-c3ccc(CNCCc4ccc(S(C)(=O)=O)cc4)cn3)cc2)Cc2cccc(F)c2)CC1.O=C(O)C(F)(F)F | 10
